47 compounds from ChEMBL document CHEMBL3988442, “University of Dundee, Small-Polar-MMV Screening Library” (2021) can be followed below.

Assay [1] has as its target T1, Aspartate--tRNA(Asp/Asn) ligase (Mycobacterium tuberculosis (strain ATCC 25618 / H37Rv)) (UniProt P9WFW3). Note: in the data most compounds retested in dose-response had high values.
T1 sequence (whole entry): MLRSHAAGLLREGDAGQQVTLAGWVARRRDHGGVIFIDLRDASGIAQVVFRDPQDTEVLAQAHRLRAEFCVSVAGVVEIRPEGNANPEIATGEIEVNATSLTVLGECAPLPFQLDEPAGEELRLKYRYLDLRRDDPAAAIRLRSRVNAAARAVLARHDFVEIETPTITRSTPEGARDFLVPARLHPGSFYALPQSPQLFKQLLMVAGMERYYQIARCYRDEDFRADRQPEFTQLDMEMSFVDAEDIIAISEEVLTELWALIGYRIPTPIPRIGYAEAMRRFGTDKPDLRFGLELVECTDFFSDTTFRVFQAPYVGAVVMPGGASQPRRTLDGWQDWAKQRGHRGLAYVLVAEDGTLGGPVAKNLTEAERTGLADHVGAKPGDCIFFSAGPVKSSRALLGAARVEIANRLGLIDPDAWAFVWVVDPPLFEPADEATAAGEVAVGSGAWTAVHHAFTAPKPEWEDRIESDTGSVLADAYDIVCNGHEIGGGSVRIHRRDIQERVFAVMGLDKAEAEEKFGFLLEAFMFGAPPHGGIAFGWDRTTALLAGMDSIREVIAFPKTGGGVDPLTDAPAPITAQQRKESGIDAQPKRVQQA
Kind of assay: Assay for Asp RNA synthetase-1 from Mycobacterium tuberculosis. The assay is classed as functional. Details: scale not given: direction of the effect not stated beside the values. The conditions noted are these: 30 µM.

Assay [2] concerns the target Shiga toxin 2 (Escherichia coli O157:H7) (UniProt P09385+P09386). Kind of assay: E. coli 0.157:H7 Shiga Toxin SOP - stx2 screening assay. The assay is classed as functional. Details: scale not given: direction of the effect not stated beside the values. The conditions noted are these: 30 µM.

On to `COc1cccc2cc(CNC(C)(C)C(=O)N3CCC(O)CC3)oc12`, for which the Percent Effect was -1.57% in assay [1] and 4.9% in assay [2].
Regarding `CC(C)(C)n1cc(C(=O)N2CCN(Cc3ccccc3F)CC2)cn1`, the Percent Effect in assay [1] was -1.61%; in assay [2], 20.1%.
On the same counts, the results for `Cc1cnn(CCC(=O)N2CCOC(c3nc(C(C)(C)C)n[nH]3)C2)c1` (centres undefined) are -1.81% and -26.2%.
On to `OC(CN1CCN(Cc2ccc(F)c(F)c2)CC1)C1CC1` (centres undefined), for which the Percent Effect was -4.54% in assay [1] and -0.879% in assay [2].
In the case of `Cn1cc(CCNC(=O)NCc2nnc3n2CCC3)cn1`, the Percent Effect in assay [1] is -2%; in assay [2], 5.89%.
On to `O=C(NCc1cncc2c1CCN(Cc1cccs1)C2)C1CC1`, for which the Percent Effect in assay [1] was 7.52%; in assay [2] it was -27.9%.
On the same counts, the results for `CNC(=O)c1cc2c(nc1NCC1CC1)CCN(S(=O)(=O)C1CC1)CC2` are 7.68% and -5.47%.
On the same counts, the results for `CCc1nccn1C1CCCN(C(=O)c2ccc3[nH]c(=O)[nH]c3c2)C1` (centres undefined) are -9.98% and -46.4%.
For `Cc1csc(N2CCN(Cc3ccccn3)CC2C)n1` (centres undefined), the values for the Percent Effect in assay [1] and in assay [2] were 6.41% and -0.687%, respectively.
The corresponding values for `O=C(C1CCOC1)N1C[C@H]2CN(Cc3nccs3)C[C@H]2C1` (some centres undefined) are -1.88% and 1.98%.
As for `Cc1cc(C)n(CC2CN(CCOc3cccc(C#N)c3)CCO2)n1` (centres undefined), the values for the Percent Effect in assay [1] and in assay [2] were 4.21% and 33%, respectively.
For the compound `CS(=O)(=O)CC(=O)N1C[C@H]2CCC[C@@]2(COCc2ccccn2)C1`, the Percent Effect in assay [1] is 4.11%; in assay [2] it was -6.39%.
On the same counts, the results for `Cn1cc(CN2CCc3onc(COc4cccnc4)c3C2)cn1` are -6.13% and -65.9%.
Take `Cc1ccn(-c2ccccc2NCc2cccnc2C)n1`: the Percent Effect was -3.62% in assay [1] and 0.821% in assay [2].
Take `CN1CCN(c2cc(CCNC(=O)C3CCC3)nc(C3CC3)n2)CC1`: the Percent Effect was -3.83% in assay [1] and -18.7% in assay [2].
As to `COc1ccc(-c2nnc(SCC(=O)NCC(C)C)[nH]2)c(OC)c1`, the Percent Effect in assay [1] is 6.14%; in assay [2], 6.1%.
The corresponding values for `O=C1CC2(CCCCN2C(=O)c2ccsc2)CN1CC1CC1` (centres undefined) are -2.94% and -8.01%.
Consider `CN(C)CC(=O)N1CCOC2(CCCN(c3ncccc3F)C2)C1` (centres undefined), for which the values for the Percent Effect in assay [1] and in assay [2] were 1.93% and -5.68%, respectively.
The corresponding values for `Cc1n[nH]c(C)c1C1COCCN1C(=O)c1ccccc1` (centres undefined) are 2.68% and -26%.
On the same counts, the results for `CCN1CC2(CC1=O)CN(Cc1cccs1)CCN(C(=O)C(C)C)C2` (centres undefined) are -0.746% and 0.818%.
On the same counts, the results for `Cc1cnn(CCNCc2nc(COc3ccc(F)cc3)no2)c1` are -1.72% and 16.3%.
For `Cc1ccccc1C1CCCN1C(=O)CN1CC2(CCNCC2)OC1=O` (centres undefined), the Percent Effect in assay [1] was 3.25%; in assay [2], 2.84%.
On the same counts, the results for `COc1ccc(C2CC(=O)Nc3c2nc2n3CCCC2)cc1O` (centres undefined) are -2% and -3.52%.
On the same counts, the results for `COCCCn1ccnc1-c1cnc(OC)nc1` are 2% and -0.356%.
Take `CNC(=O)CC1CCN(Cc2nc(-c3ccc(SC)cc3)oc2C)CC1`: the Percent Effect in assay [1] is -1.17%; in assay [2] it was -3.87%.
On the same counts, the results for `Cc1nc(Nc2nnc(C)s2)cc(C2CCCN2C)n1` (centres undefined) are 2.4% and -26.6%.
In the case of `CS(=O)(=O)NCC1CCCN(C(=O)COCc2ccccc2)C1` (centres undefined), the Percent Effect in assay [1] is -6.12%; in assay [2], -16.5%.
As to `O=C(Nc1ccc(F)cc1F)Nc1c[nH]c(=O)[nH]c1=O`, the results for the Percent Effect in assay [1] and in assay [2] were 1.82% and -4.74%, respectively.
On the same counts, the results for `Cc1nnc(N2C[C@H](C(=O)NCC3CC3)[C@@H]3CCO[C@@H]3C2)s1` are -0.219% and -6.05%.
The corresponding values for `Cn1cccc1CN1CCC2(CCCN(C(=O)Cc3cccnc3)C2)C1` (centres undefined) are 4.47% and -14.5%.
The corresponding values for `CCOC(=O)CNC(=O)N1CCN(c2ncccn2)CC1` are 4.73% and -21.7%.
In the case of `CC(C)CCNC(=O)c1sccc1N(C)S(=O)(=O)c1ccccc1`, the Percent Effect is 5.12% in assay [1] and -20% in assay [2].
On the same counts, the results for `Cc1nc(C)n(CC2CCCCN2CC(=O)NC2CCOCC2)n1` (centres undefined) are -4.37% and -17.4%.
The corresponding values for `Cc1cc(C)n(CC2CCCN2C(=O)c2ccc(C(N)=O)cn2)n1` (centres undefined) are -3.07% and -49.3%.
With `CCn1c(C(=O)N2CCN(CC(C)O)CC2)cc2ccccc21` (centres undefined), the Percent Effect in assay [1] is -4.64%; in assay [2] it was -48.2%.
On the same counts, the results for `Cc1ccc(C(CNCc2ccncc2)N2CCOCC2)s1` (centres undefined) are 2.18% and -29.8%.
On the same counts, the results for `Cc1ccccc1C1(C(=O)NCCN2CCCC2)CCOCC1` are 11.1% and 12.4%.
The corresponding values for `COc1ccccc1OCCN1CCC(N2CCNC2=O)CC1` are -1.95% and 21%.
For the compound `COC[C@@H]1CC[C@H]2[C@H](CCN2S(=O)(=O)c2ccc(F)cc2)O1`, the results for the Percent Effect in assay [1] and in assay [2] were 8.74% and -4.21%, respectively.
The corresponding values for `O=C1C(NCc2nnc3n2CCCC3)CCN1c1ccccc1` (centres undefined) are -1.97% and -28.4%.
On the same counts, the results for `CCc1nnc2n1CCN(C(=O)c1cc(Br)c[nH]1)C2` are -3.52% and -47.9%.
On the same counts, the results for `CCc1nc(C)c(C(=O)NCCN2CCN(C(C)=O)CC2)s1` are 0.0694% and -21.7%.
As for `COc1ccccc1C(=O)N(C)Cc1ncc(C)c(OC)c1C`, the Percent Effect was -4.81% in assay [1] and 11.8% in assay [2].
For the compound `O=C(NCCCNc1ccccc1)c1scnc1Cl`, the Percent Effect is -0.926% in assay [1] and -10.4% in assay [2].
For `CCn1nnc2c1C(COC)CN(C(=O)Cc1cccs1)C2` (centres undefined), the Percent Effect in assay [1] was -8.15%; in assay [2], -30.3%.
The corresponding values for `CCNC(c1cccnc1)c1ccc(F)c(F)c1` (centres undefined) are -4.58% and 10.8%.
The corresponding values for `CCN1Cc2c(C(=O)NCC3CC3)ncn2-c2ccccc2S1(=O)=O` are -3.35% and 8.11%.
